Bioassay records from PubChem BioAssay.
This is a sample that favours compounds with a hit; in the whole collection about 1.4% have one here.
ALOX12 inh = inhibitors of human 12S-lipoxygenase ALOX12; P18054; Potency, µM (doses to about 108 µM), inactives show top-dose activity change, negative = inhibition, usual class: inhibitors; actives 1.1% (n = 580,000); purified 12hLO, xylenol orange hydroperoxide absorbance; AID 1671190; further: potency means the concentration at half of the fitted maximal effect; on the % scale 0 is the no-effect control and ±100 the full control effect
Target sequence (P18054 whole entry, looked up): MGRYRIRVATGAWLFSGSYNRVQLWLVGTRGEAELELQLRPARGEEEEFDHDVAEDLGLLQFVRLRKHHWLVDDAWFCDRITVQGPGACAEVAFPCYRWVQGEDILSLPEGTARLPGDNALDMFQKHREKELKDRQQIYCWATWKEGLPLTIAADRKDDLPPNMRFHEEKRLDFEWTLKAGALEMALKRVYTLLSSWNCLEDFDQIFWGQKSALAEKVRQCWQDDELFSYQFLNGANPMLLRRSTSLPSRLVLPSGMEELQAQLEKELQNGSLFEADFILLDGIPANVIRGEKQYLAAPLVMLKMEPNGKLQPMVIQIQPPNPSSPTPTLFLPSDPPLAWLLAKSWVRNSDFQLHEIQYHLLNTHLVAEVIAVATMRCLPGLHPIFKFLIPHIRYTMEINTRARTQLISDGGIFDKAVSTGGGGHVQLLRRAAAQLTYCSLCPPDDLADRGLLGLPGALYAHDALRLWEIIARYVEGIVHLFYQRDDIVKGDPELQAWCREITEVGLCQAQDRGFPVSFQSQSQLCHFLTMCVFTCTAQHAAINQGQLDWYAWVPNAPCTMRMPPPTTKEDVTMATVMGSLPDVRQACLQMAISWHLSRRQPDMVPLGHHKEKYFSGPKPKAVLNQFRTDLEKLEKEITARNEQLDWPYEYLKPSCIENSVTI
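Hydroperoxide product was detected by ferrous iron/xylenol orange as the 573 to 405 nm absorbance ratio. Arachidonic acid at 40 uM (final) was turned over for 30 min at room temperature by 150 nM human 12hLO, pH 7.0 Hepes buffer, after 15 min compound preincubation.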
CCT chaperon mod = changes cytosolic chaperonin activity. purified chaperonin ATPase assay, HTRF ADP detection, 30 min. actives 0.3% (n = 360,000). activity change, % (concentration not given with the values), hits read low. AID 651819; in the data active means activity change below about -30%; further: on the % scale 0 is the no-effect control and ±100 the full control effect
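Enzyme 40 or 20 nM (batch-dependent) in Tris pH 7.4/KCl/MgCl2/DTT; cpd 76 uM single point; ATP 10 uM; 30 min 37 °C; Transcreener ADP HTRF detection, 30 min RT; ratio 665/615.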
PINK1 modulator = modulators of PINK1 expression; actives 0.2% (n = 410,000); AID 624263; PINK1 immunofluorescence, high-content cytometry, 24 h; Potency, µM (series often up to 76.6 µM), for the others: at the top dose activation (PINK1 increase), most hits filed as activators; active means well fitted activation curve with a large enough effect; inconclusive means small, poorly fitted or top-dose-only effect; cell line not stated here; further: potency means the concentration at half of the fitted maximal effect; % of control where 0% means no effect; nearly all actives have a fitted effect of over 65% in size
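Cells are seeded, rested 12 hours, then given compound at five concentrations or DMSO for 24 hours. After fixation, blocking and antibody staining, PINK1 amount and mitochondrial localization are scored; CCCP serves as control.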
p53 reactivator = re-activators of mutant p53 | Potency, µM (doses to about 92.2 µM), inactives show at the top dose activity change, positive = activation, actives largely listed as activators | AID 504706 | H1299 p53-A138V BP100-luciferase reporter, luminescence, 24 h | actives 0.063% (n = 320,000); further: potency means the concentration at half of the fitted maximal effect; % of control where 0% means no effect; nearly all actives have a fitted effect of over 45% in size
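H1299 (p53-null), stable ts p53-A138V + BP100-Luc; 1000 cells/well, Opti-MEM/10% FBS; cpd 4 pt, 1:5; 24 h, 37 deg C, 5% CO2; detection reagent 10 min RT; luminescence.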
ASM inhibitor = blocks human secretory acid sphingomyelinase; P17405; placental ASM, HMU-PC fluorogenic substrate, 60 min; Potency, µM (doses to about 57.5 µM), for inactives: top-dose activity change, negative = inhibition, hits mostly inhibitors; actives 0.006% (n = 340,000); AID 504937; further: potency means the concentration at half of the fitted maximal effect
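Human placenta-derived ASM enzyme was preincubated with compound for 10 minutes at room temperature, then given fluorogenic substrate HMU-PC0 (9 uM final) for 60 minutes at 37 °C; a pH 10 stop preceded fluorescence reading at Ex 386/Em 447 nm.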
Mm-Cpn inhibitor = blocks the Methanococcus maripaludis chaperonin Mm-Cpn. purified Mm-Cpn ATPase, ADP Transcreener TR-FRET. Potency, µM (top dose mostly 76.9 µM), for the others: top-dose activity, negative = inhibition, most hits filed as inhibitors. actives 0.031% (n = 330,000); further: potency means the concentration at half of the fitted maximal effect; on the % scale 0 is the no-effect control and ±100 the full control effect; nearly all actives have a fitted effect of over 80% in size
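TR-FRET (320 nm excitation; 590 and 665 nm emission) reports ADP made from 10 uM ATP by 25 nM enzyme; compounds were preincubated 10 min, reaction run 30 min, both at 37°C.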
* = called active by the depositor; ? = inconclusive; . = no result given; ! = a repeat was not active; [ ] = dose if it differs, or a comment. Unless noted, the call rests on the fitted dose curve; in most records, active means well fitted curve in the direction sought with a large enough effect; inconclusive means small, poorly fitted or top-dose-only effect, or another doubt; inactive means no such curve, though single readings can be large; an effect the other way counts as inactive or inconclusive.

SMILES	ALOX12 inh	CCT chaperon mod	PINK1 modulator	p53 reactivator	ASM inhibitor	Mm-Cpn inhibitor
COc1cc(/C=C/C(=O)c2ccc3c(c2)OCO3)cc(Cl)c1O	?	1	-3%	14%	?	-4%
Cc1nc2cc(NC(C)C(=O)Nc3ccc(C#N)cc3)ccc2o1 (configuration not stated)	-14%	.	.	.	.	.
Nc1nc2c(s1)C(c1ccccc1OCc1ccccc1Cl)CC(=O)N2 (configuration not stated)	0.89µM*	.	.	.	.	.
Cc1cccc2c(=O)c(-c3ccccc3)c(NC(=O)C(C)C)oc12	-33%	.	.	.	.	.
COc1cc(CN2CCN(Cc3ccc(C)cc3)CC2)cc(OC)c1	0.5µM*	.	.	.	.	.
COc1nccnc1NS(=O)(=O)c1ccc(NC(=S)NC(=O)c2cccc(F)c2)cc1	?	-63*	1%	-2%	0%	2%
O=S(=O)(c1ccc(C(F)(F)F)cc1)N1CCCN(c2ccc(C(F)(F)F)cn2)CC1	?	-34*	2%	1%	-1%	1%
Oc1ccc2ccccc2c1CN1CCN(c2ccccc2F)CC1	45µM*	-2	0%	15%	3%	0%
Cc1ccccc1C(=O)N1CCC(CCC(=O)N2CCN(c3ccccn3)CC2)CC1	1%	.	.	.	.	.
Cc1cc2ccccc2n1CCNC(=O)c1ccc(S(=O)(=O)N2CCOCC2)cc1	?	-5	-5%[38.3 µM]	-1%	-4%	32µM*
O=C(O)c1cc2ccccc2c(Cc2c(O)c(C(=O)O)cc3ccccc23)c1O	13µM*	.	1%	.	.	.
CC(=O)c1ccc(S(=O)(=O)NCc2ccc(C(=O)N3CCN(c4cccc(C)c4)CC3)cc2)cc1	3%	.	.	.	.	.
Cc1coc(C)c1C(=O)CC1(O)C(=O)N(CCc2ccccc2)c2ccccc21 (configuration not stated)	40µM*	3	-7%[38.3 µM]	6%	-1%	1%
Cc1ccc(NC2Sc3ccccc3NC2=O)cc1 (configuration not stated)	7.1µM*	0	1%	-5%	-1%	1%
COc1cc(NC(=O)COC(=O)c2n[nH]c3ccccc23)c(C)cc1[N+](=O)[O-]	-7%	-1	45µM*	17%	0%	-2%
COc1ccc(C2CC(=O)Nc3nc(N)sc32)cc1OCc1ccccc1Cl (configuration not stated)	1.1µM*	.	.	.	.	.
O=C(O)/C(=C/c1ccc(Cl)c([N+](=O)[O-])c1)c1ccc(S(=O)(=O)N2CCCCC2)s1	25µM*	0	3%	.	0%	.
CC(=O)NC1(C)CCCN(Cc2cccc(-c3c(C)noc3C)c2)C1 (configuration not stated)	40µM*	.	.	.	.	.
O=C(Nc1ccccc1F)c1cc2cc(Br)ccc2oc1=O	22%	.	.	.	.	.
COc1ccccc1-n1c(-c2cc(-c3ccc(F)cc3)n[nH]2)n[nH]c1=S	40µM*	-3	-1%	-2%	-5%	-3%
CC1=C/C(=N\Nc2nncc3ccccc23)CC1	50µM*	.	.	.	.	.
Cc1cccc(NC(=S)N(CCc2nc3cc(C)c(C)cc3[nH]2)Cc2cccnc2)c1	15%	3	.	4%	-1%	3%
CCOc1cccc2sc(NC(=O)c3ccc(S(=O)(=O)N4CCc5ccccc54)cc3)nc12	-22%	.	1%	.	.	.
CCOC(=O)c1c(Nc2ccc(Cl)cc2)sc(/C=C2\C=Nc3ccccc32)c1O	12%	-1	10µM*	-2%	-7%	-14%
Cc1ccc(-c2c[nH]c(=S)n2-c2ccccc2F)cc1	35µM*	-3	1%	-3%	-7%	-1%
SMILES	ALOX12 inh	CCT chaperon mod	PINK1 modulator	p53 reactivator	ASM inhibitor	Mm-Cpn inhibitor
c1cc(-c2cc(-c3ccc4cn[nH]c4c3)cn3cncc23)ccn1	4%[176 µM]	.	.	.	.	.
CC(C(=O)Nc1cc(Cl)cc(Cl)c1)N1CCN(c2ccc(O)cc2)CC1 (configuration not stated)	20µM*	.	.	.	.	.
COc1ccc(-c2nc(S(=O)(=O)c3ccccc3)c(N3CCCC3)o2)cc1	4.5µM*	0	-2%	.	.	.
CC(C)Cn1c(-c2csc(C(C)C)c2)n[nH]c1=S	40µM*	-1	-1%	0%	-7%	0%
c1ccc2sc(N3CCOCC3)nc2c1	0%	2	14%[38.3 µM]	18%	-4%	1%
CCN1CCN(CCOc2ccc3c(=O)c(-c4ccc(Cl)cc4)coc3c2)CC1	18µM*	.	.	.	.	.
O=C(c1ccccc1)[C@@H]1[C@@H]2C(=O)N(c3ccc(F)cc3)C(=O)[C@@H]2C2CCCN21 (some centres not stated)	?	1	1%	-10%	-4%	1%
C=C1N(S(=O)(=O)C(F)(F)F)CCC12CN(S(=O)(=O)c1ccc(C)cc1)c1ccccc12 (configuration not stated)	0%	.	.	.	.	.
NCc1ccc(Br)cc1C(F)(F)F	5%	.	.	.	.	.
CCN1CCN(C(=O)/C=C/c2ccc(C(C)C)cc2)CC1	0%	-2	-1%	.	-2%	.
COc1ccc(CNC[C@H]2Cn3c(-c4ccc(Cl)cc4)cnc3CO2)cc1	45µM*	.	.	.	.	.
CCOC(=O)C1=C(C)NC(=O)NC1c1ccc(-c2ccc(Cl)cc2)o1 (configuration not stated)	-24%	0	10%	0%	0%	-3%
CC(C)(C)NC(=O)C1CCC(C)(C(=O)O)C1(C)C (configuration not stated)	0%	-2	-14%[38.3 µM]	-5%	3%	0%
COc1cc(Cl)c(C)cc1NC(=O)c1cc(=O)n2c(nc3ccccc32)s1	45µM*	.	.	.	.	.
CCOc1ccccc1CN1CCC2(CCN(Cc3ccc(F)cc3)CC2)Oc2ccccc21	32µM*	.	.	.	.	.
COC12CC(=O)C(C(C)=O)=C(O)C1(C)c1c(O)c(C)c(O)c(C(C)=O)c1O2 (configuration not stated)	40µM*	.	.	.	.	.
COc1cccc(-c2cc(C(=O)Nc3cc(OC)c(OC)c(OC)c3)no2)c1	27%	-4	11µM*	-33%	-19%	2%
COc1cccc(CC(=O)N2CCC3(CC2)NC(=O)N(c2ccccc2)N3)c1	3.2µM*	.	.	.	.	.
Cc1c(C)n(CCN2CCOCC2)c2ncn3nc(-c4ccccc4Br)nc3c12	-51%	.	.	.	.	.
N#C/C(=C\c1c(Cl)cccc1Cl)c1nc2ccccc2[nH]1	0%	-1	?	4%	0%	-1%
Cc1cccc(NC(NC(=O)c2ccc(Cl)cc2)C(Cl)(Cl)Cl)c1 (configuration not stated)	38%	.	.	.	.	.
O=C(CSc1oc(-c2ccco2)nc1S(=O)(=O)c1ccccc1)NCC1CCCO1 (configuration not stated)	?	1	1%	-1%	2%	-4%
COCCNC(=O)Cn1cc(C(=S)N2CCCCC2)c2ccccc21	-13%	-3	-1%	11%	0%	0%
